# Assay results: PubChem BioAssay AID686979 (National Center for Advancing Translational Sciences (NCATS), 2013)
# The whole screen tested about 420,000 compounds, of which about 50,000 (12%) were called active. Entries that show only a call come without a potency. About 26% were inconclusive and are not listed. The call rests on the fitted dose curve; in most records, active means well fitted inhibition curve with a large enough effect; inconclusive means small, poorly fitted or top-dose-only effect; inactive means flat fitted curve, though single readings scatter. The sample as a whole holds a higher share of actives than the screen did.
# Assay: qHTS for Inhibitors of human tyrosyl-DNA phosphodiesterase 1 (TDP1): qHTS in cells in presence of CPT; further: nearly all actives have a fitted effect of over 55% in size
# Details: chicken DT40 Tdp1-/-;hTDP1 cells + 20 nM CPT, ATP luminescence, 48 h; series mostly up to 46.2 µM
# Outline: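 Chicken DT40 Tdp1-/- cells stably complemented with human TDP1 were seeded at 400 cells/well in medium containing 20 nM camptothecin, exposed to pin-transferred compounds, and grown at 37 °C for at least 48 hr. Viability was read as ATP luminescence.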
# Potency means the concentration at half of the fitted maximal effect.
row,Compound,Potency
1,CSc1ncc(C(=O)Nc2ccc(C)cc2C)c(C)n1,inactive
2,COC(=O)[C@@]12C[C@@H](CC(=O)N3CCC(c4ccccc4)CC3)C(=O)N(Cc3ccccc3)C1=CCC(C)(C)C2,18.4 µM (active)
3,O=C(NCc1ccc2c(c1)OCO2)c1ccc2c(c1)C(=O)N(CC1CCCO1)C2=O (stereo not drawn),inactive
4,CCc1cc(-c2nnn(CCC3COCCO3)c2CC)ccc1-c1cn(Cc2ccc3ccccc3c2)nn1 (stereo not drawn),5.8 µM (active)
5,Cc1cccc(CSc2ccc(-c3cccs3)nn2)c1,inactive
6,CCOC(=O)N1CCN(C(=O)C2CCN(S(=O)(=O)c3cc(Cl)ccc3OCC)CC2)CC1,inactive
7,CCOc1ccc(N=C2NC(=O)S/C2=C\c2ccc(O)cc2)cc1,inactive
8,CCC(C)(C)n1nnnc1C(c1ccc(OC)c(OC)c1)N1CCN(C(=O)c2ccco2)CC1 (stereo not drawn),inactive
9,CCc1nn(CCCC(=O)NC(C)c2ccccc2)c(=O)c2cc3occc3n12 (stereo not drawn),inactive
10,CCCCc1ccc(NC(=O)CN2C(=O)NC(Cc3ccccc3)C2=O)cc1 (stereo not drawn),inactive
11,Cc1cccc(C(=O)OC(C)CN2CCCC2)c1 (stereo not drawn),inactive
12,Cc1ccc2nc(COc3ccc(NC(=O)COc4ccccc4F)cc3)cc(=O)n2c1,inactive
13,CCOc1ccc2[nH]c(=O)c(CN(CCCO)C(C)=O)cc2c1,inactive
14,c1ccc(-c2cc(-c3nnc4sc(-c5ccccn5)nn34)[nH]n2)cc1,11.6 µM (active)
15,COc1ccc(S(=O)(=O)N2CCSCC2)cc1,inactive
16,CCn1c(C)nc2cc(C(=O)NNS(=O)(=O)c3ccc(C)cc3C)ccc21,inactive
17,Cc1ccc(NC(=O)C(C)c2cccc(C(=O)c3ccccc3)c2)cc1 (stereo not drawn),14.6 µM (active)
18,CC(NC(=O)COc1cccnc1[N+](=O)[O-])c1ccc(Cl)cc1Cl (stereo not drawn),inactive
19,Cc1cc(NC(=O)CCC(=O)N(c2cccc(F)c2)C(C(=O)NC2CCCC2)c2ccncc2)no1 (stereo not drawn),inactive
20,COc1ccc(/C=C2\SC(=S)N(CCC(=O)Nc3ccccn3)C2=O)cc1OC,inactive
21,COC(=O)CCc1sc(Nc2ccc(Br)cc2)nc1-c1ccc(OC)cc1,23.1 µM (active)
22,CCCc1nn2c(=O)cc(CSCC(=O)Nc3cccc(C)c3)nc2s1,inactive
23,CSc1ccccc1NC(=O)c1cc(Cl)sc1Cl,inactive
24,CN1CCC[C@@H]1CCO[C@](C)(c1ccccc1)c1ccc(Cl)cc1,21.1 µM (active)
25,COc1ccc2c(c1)CCc1c(C(=O)Nc3c(C)n(C)n(-c4ccccc4)c3=O)noc1-2,inactive
26,O=C(Nc1cc(C(F)(F)F)ccc1Cl)c1nc2ccccc2nc1N1CCCCC1,inactive

row,Compound,Potency
1,CCOC(=O)c1nnn2c3ccccc3c(=O)n(C)c12,inactive
2,ClC/C=C/C[n+]1ccccc1Cl,inactive
3,O=C(NCc1ccc(Cl)c(Cl)c1)c1cccnc1,inactive
4,CN(C)c1ccc(CNC(=O)CN2C(=O)COc3ccc(S(=O)(=O)N4CCCC4)cc32)cc1,inactive
5,COc1ccc(-c2cc(=O)oc3cc(OCC(=O)N[C@@H](Cc4c[nH]c5ccccc45)C(=O)O)ccc23)cc1,inactive
6,COC(=O)c1ccccc1SC1CC(=O)N(c2cccc(C)c2)C1=O (stereo not drawn),9.2 µM (active)
7,CC1CCN(CCCNC(=O)CN2C(=O)CSc3ccc(S(=O)(=O)N4CCCCC4)cc32)CC1,inactive
8,C#CCOCCOCCOCCNc1nc(N2CCN(C(=O)CCCCCCCCCCNC(=O)[C@H]([C@@H](C)CC)n3cc(CCCCN=C(N)N)nn3)CC2)nc(N2CCN(C(=O)CCCCCCCCCCNC(=O)[C@H](CO)n3cc(CCCSC)nn3)CC2)n1,9.2 µM (active)
9,Cc1ccc(NC(=S)NCCN2CCOCC2)cc1,inactive
10,CCOC(=O)C1(Cc2ccccc2C)CCCN(S(C)(=O)=O)C1 (stereo not drawn),inactive
11,Cc1ccc(C)c(S(=O)(=O)N2CCN(c3ncnc4sccc34)CC2)c1,11.6 µM (active)
12,COc1ccc(NC(=O)[C@H](NC(=O)[C@@H]2Cc3ccccc3CN2)c2ccccc2)cc1,inactive
13,O=C(Nc1cccc(Cl)c1)C1CCCN(c2cnccn2)C1 (stereo not drawn),inactive
14,CCc1ccccc1NC(=O)CCOc1ccccc1,inactive
15,O=C(N/N=C/c1ccc(Br)o1)c1cncc(Br)c1,inactive
16,NC(=O)C1=C[C@@H](c2ccc3c(c2)OCO3)C[C@@H](OCCCCO)O1,inactive
17,Cc1ccc(-c2nc(CS(=O)(=O)CC(=O)NCc3ccc4c(c3)OCO4)c(C)o2)cc1,inactive
18,CSc1ccc(CCNC(=O)CS(=O)(=O)Cc2nc(-c3ccccc3F)oc2C)cc1,inactive
19,COc1cccc(NC(=S)NC(=O)c2c(Cl)c(C)nn2C)c1,inactive
20,O=C(COC(=O)c1ccccn1)NNC(=O)c1ccc([N+](=O)[O-])cc1,inactive
21,Cc1cc(-c2n[nH]c(=S)n2/N=C/c2ccco2)n[nH]1,inactive
22,Cc1ccc2c(NC(=O)C3CC3)cccc2n1,inactive
23,CCS(=O)(=O)c1ccc(-c2cccc(NC(=O)c3ccc(Br)o3)c2)nn1,inactive
24,COC(=O)[C@@H]1CCCN1C(=O)c1cc(COc2cccc3cccnc23)on1,inactive
25,Cc1cccc(OCC(=O)N(Cc2ccc(C(C)C)cc2)Cc2ccco2)c1C,16.4 µM (active)
26,COc1ccc(Cc2nnc(SCC(=O)Nc3ccc(C)c(Cl)c3)[nH]c2=O)cc1,inactive

row,Compound,Potency
1,COc1ccc(N2CCN(C3=NS(=O)(=O)C(c4cccc(Br)c4)=C3C)CC2)cc1,inactive
2,CCOC(=O)CNC(=O)c1nn(-c2cccc(OC)c2)c(=O)c2ccccc12,inactive
3,Cc1ccc(-c2cn3c(n2)sc2cc(C(=O)NCCCc4ccccc4)ccc23)cc1,14.6 µM (active)
4,O=C(C(Cl)Cl)N1CCN(c2ccccn2)CC1,inactive
5,O=C(NCc1ccco1)c1ccc(CS(=O)(=O)Cc2ccc(F)cc2)o1,inactive
6,CC/C(C)=N/Nc1nc2sc3c(c2c(=O)[nH]1)CC(C)(C)OC3,inactive
7,COc1cc2c(cc1OC)/C(=C/C(=O)c1ccc(NC(C)=O)cc1)NCC2,inactive
8,CCOC(=O)c1c(NC(=O)c2cc(-c3ccc(Cl)cc3)on2)sc2c1CCCC2,inactive
9,Cc1cc(=O)oc2ccc(OCC(=O)O)cc12,inactive
10,O=C(NCC(O)c1ccc([N+](=O)[O-])cc1)C1CCCCC1 (stereo not drawn),inactive
11,CN(C)c1ccc(/C=C/C(=O)c2ccc(C(C)(C)C)cc2)cc1[N+](=O)[O-],23.1 µM (active)
12,O=C(NNC(=O)c1ccc(Cl)nc1)c1ccc(Br)cc1,inactive
13,CC(C)(O)C#Cc1ccc(CNC[C@H]2O[C@@H](n3cnc4c(=O)[nH]c(N)nc43)[C@H](O)[C@@H]2O)s1,inactive
14,COC(=O)c1sccc1NC(=S)Nc1ccc(C)cc1,inactive
15,CCn1c(CC(=O)Nc2ccccc2)nnc1SCC(=O)N1CCOCC1,inactive
16,Cc1ccccc1OCC(=O)Nc1nc(C)c(C(=O)N(C)C)s1,inactive
17,CCc1ccc(-n2c(SCc3cc(=O)n4cc(Br)ccc4n3)nc3[nH]ncc3c2=O)cc1,23.1 µM (active)
18,COc1ccccc1-c1nc(NCc2cccs2)c2ccccc2n1,16.4 µM (active)
19,CCc1ccc(NC(=O)Cn2ncn3c(cc4ccccc43)c2=O)cc1,inactive
20,N=C1C(c2nc3ccccc3s2)=C(O)CN1NC(=O)c1ccc([N+](=O)[O-])cc1,20.6 µM (active)
21,CC(=O)CSc1nc(CCc2ccccc2)c(C#N)c(=O)[nH]1,inactive
22,CC(Oc1ccc(Cl)cc1)C(=O)Nc1ncccn1 (stereo not drawn),inactive
23,Cc1cccc(S(=O)(=O)N(C)C[C@@H]2OCc3cnnn3CCCC(=O)N([C@H](C)CO)C[C@@H]2C)c1,inactive
24,CC(=O)Nc1ccc(/C=N/Nc2ccc(C(=O)c3c(C)cc4ccccn34)cc2[N+](=O)[O-])cc1,18.4 µM (active)
25,CCOC(=O)N1CCN(S(=O)(=O)c2ccc(OC)cc2)CC1,inactive
26,COc1ccc(OCCNS(=O)(=O)Cc2ccccc2)cc1,inactive

row,Compound,Potency
1,Cc1ccc(Cc2cnc(N)s2)o1,inactive
2,CCC(C)c1ccc(NC(=S)N2CCCC2)cc1 (stereo not drawn),13 µM (active)
3,COc1ccccc1C(=O)CSc1cccc[n+]1[O-],inactive
4,O=C(Cc1coc2ccc3ccccc3c12)NCc1cccs1,inactive
5,COc1cc(C(=O)N2CCOCC2)cc(OC)c1OC,inactive
6,CC(C)=CCc1ccc(O)c(=O)cc1C(C)C,20.6 µM (active)
7,O=C(OCc1cc(Cl)ccc1OC(F)F)c1cccnc1,inactive
8,CS(=O)(=O)NC(=O)CCC/C=C\C[C@H]1C(=O)C[C@@H](O)[C@@H]1/C=C/[C@H](O)COc1ccccc1,inactive
9,Cc1ccc(-n2c(CNc3ccc(F)cc3)nnc2SCC(=O)N2CCOCC2)cc1,inactive
10,COc1cccc(NC(=O)c2ccc(S(=O)(=O)N(C)C)cc2)c1,inactive
11,COc1cccc(CNC(C)C(=O)Nc2ccc(S(=O)(=O)N3CCCC3)cc2)c1 (stereo not drawn),inactive
12,CCc1cc2c(NC3CCCC3)ncnc2s1,7.31 µM (active)
13,COCC1CCN(C(=O)CCc2nnc(C3(c4ccc(Cl)cc4)CCC3)o2)C1 (stereo not drawn),inactive
14,Nc1nc(NCC(=O)O)nc(N2CCCCCC2)c1[N+](=O)[O-],inactive
15,COc1cccc(NC(=O)CN(C)CC(=O)c2c(N)n(Cc3ccccc3)c(=O)n(C)c2=O)c1,inactive
16,CCC1(C(=O)c2ccccc2)C(c2cccc([N+](=O)[O-])c2)C1(C(=O)OC)C(=O)OC (stereo not drawn),23.1 µM (active)
17,Cc1ccc(NC(=O)CN(C)C(=O)c2ccc(Br)o2)cc1,inactive
18,Cc1ccc(-n2c(C)nnc2SCC(=O)NC2CC2)cc1,inactive
19,COc1ccc(NC(C)=O)cc1NC(=O)CN1CCN(c2ccccn2)CC1,inactive
20,CSc1ccc(CNC(=O)c2ccc(NC(=O)C3=CSCCO3)cc2)cc1,inactive
21,Cc1cc(NS(=O)(=O)c2ccc(NC(=O)c3cccnc3)cc2)nc(C)n1,inactive
22,CN(C)S(=O)(=O)c1ccc(N2CCCC2=O)c([N+](=O)[O-])c1,inactive
23,O=C(N=C1SC2CS(=O)(=O)CC2N1c1ccccc1)c1ccccc1 (stereo not drawn),inactive
24,COc1ccccc1-c1cc(C(F)(F)F)nc(S(=O)(=O)CCCC(=O)Nc2ccc(F)cc2F)n1,5.17 µM (active)
25,CN(C(=O)COC(=O)c1cc(=O)[nH]c2ccccc12)C1CCCCC1,inactive
